Assay outcomes deposited in PubChem BioAssay by National Center for Advancing Translational Sciences (NCATS).
S16 F2sN tox = cytotoxicity in S16 Pmp22-F2sN Schwann cells | 43,000 tested, 0.48% active | S16 Pmp22-F2sN Schwann cells viability, CellTiter-Glo, 24 h | Potency, µM (highest dose often 57.5 µM), for inactives: at the top dose activity change, negative = cytotoxicity, most hits filed as cytotoxic | AID 1508642; also: potency is read from the fitted curve at half-maximal effect; % is scaled to controls: 0 for no effect and ±100 for the full control effect; nearly all actives have a fitted effect of over 65% in size
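Seed 500-1,000 S16 Pmp22-F2sN cells per well in phenol-red-free DMEM with 10% heat-inactivated FBS; pin-add 23 nL compound; incubate 24 h at 37C; add CellTiter-Glo, wait 15 min protected from light; read luminescence.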
p53null 32C kill = selectivity test: cytotoxicity in p53 null cells, permissive temperature; H1299-neo p53 null cells, ATP luminescence, 24 h, 32C; Potency, µM (doses to about 46.1 µM), without a hit: top-dose activity change, negative = cytotoxicity, usual class: cytotoxic; 55,000 tested, 0.62% active;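 also: potency is read from the fitted curve at half-maximal effect; 0% = DMSO only and -100% = full killing by 100 µM tamoxifen; nearly all actives have a fitted effect of over 55% in size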
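Overnight 37C seeding (600 cells/well) of H1299-neo preceded a 24 hr, 32C exposure to compounds up to 46 uM. ATP levels, read by luminescence after 20 min at RT, indicated surviving cells.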
OvCa metastasis = ovarian cancer metastasis inhibition, 3D TME model. SKOV3ip1-GFP adhesion/invasion on 3D omental model, fluorescence. Potency, µM (highest dose often 45.8 µM), without a hit: at the highest dose activity change, negative = inhibition, most hits filed as inhibitors. 46,000 tested, 0.1% active. AID 1963576;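 also: potency is read from the fitted curve at half-maximal effect; plate controls were DMSO wells for no effect and tomatine positive control wells for full effect; nearly all actives have a fitted effect of over 65% in size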
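Primary human omental fibroblast/mesothelial 3D culture pre-formed 48 h. SKOV3ip1-GFP cells added with compounds (0.36-46 umol/L), incubated 2 h RT/16 h 37 C, fixed; GFP cells quantified at 488/509 nm.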
p53null 39C kill = p53 null cell cytotoxicity, nonpermissive temperature; Potency, µM (top dose mostly 46.1 µM), without a hit: at the highest dose activity, negative = cell killing, actives largely listed as cytotoxic; H1299 p53-null (neo) cells, 39C, ATPlite viability, 24 h; 55,000 tested, 0.97% active;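 also: potency is read from the fitted curve at half-maximal effect; 0% = DMSO only and -100% = full killing by 100 µM tamoxifen; nearly all actives have a fitted effect of over 50% in size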
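Following overnight plating at 37C (600 cells/well), H1299-neo or H1299-p53A138V cells are dosed up to 46 uM. Incubation lasts 24 hr at 39C before ATP detection.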
mTORC1 inh = reduces mTORC1 signaling in Tsc2 and p53 null MEF cells | Tsc2-/- p53-/- MEF, phospho-rpS6 immunofluorescence/PI, 24 h | Potency, µM (top dose mostly 38.3 µM), for inactives: at the highest dose activity change, negative = inhibition, actives largely listed as inhibitors | 44,000 tested, 0.78% active | AID 493208;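 also: potency is read from the fitted curve at half-maximal effect; plate controls were DMSO for no effect and rapamycin for full effect; nearly all actives have a fitted effect of over 50% in size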
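Compounds act on Tsc2-/-, p53-/- fibroblasts carrying an empty vector for 24 h before fixation and dual staining for phospho-S6 and DNA (propidium iodide). Values are percentages of cells above a rapamycin-defined pS6/PI threshold.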
PMP22 txn prim = modulators of PMP22 gene transcription in S16 Schwann cells. S16 Pmp22-F2sN Schwann cells (luciferase reporters placed in the Pmp22 gene), FLuc/NLuc coincidence luminescence, 24 h. Potency, µM (titrated, usually from 57.5 µM), without a hit: top-dose activity change, negative = inhibition, most hits filed as inhibitors. 43,000 tested, 2% active; active = clear falling dose curves in both reporters; inconclusive = both reporters move, but less clearly or upward; inactive = either reporter flat; the % is the NLuc reporter signal; also: potency is read from the fitted curve at half-maximal effect; % is scaled to controls: 0 for no effect and ±100 for the full control effect
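Schwann cells carrying the coincidence reporter were exposed to library compounds for 24 h at 37C, then lysed and read for FLuc and, after quenching, NLuc luminescence on a CCD imager.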
NLuc saturating = inhibits NanoLuc at saturating substrate, PMP22 counter-screen. Secreted NLuc enzyme (filtered S16 cell medium), Nano-Glo luminescence. shares compounds with PMP22 txn prim. Potency, µM (series often up to 57.5 µM), for the others: at the highest dose activity change, negative = inhibition, most hits filed as inhibitors. 690 tested, 4% active; also: potency is read from the fitted curve at half-maximal effect; % is scaled to controls: 0 for no effect and ±100 for the full control effect
NLuc Km ctr = NanoLuc inhibition at Km substrate, PMP22 artifact check; Potency, µM (doses to about 57.5 µM), for inactives: at the highest dose activity change, negative = inhibition, usual class: inhibitors; 690 tested, 5% active; shares compounds with PMP22 txn prim; secreted NLuc enzyme, coelenterazine luminescence, Km conditions; also: potency is read from the fitted curve at half-maximal effect; % is scaled to controls: 0 for no effect and ±100 for the full control effect
FLuc counter = counter-screen for PMP22 expression modulators: firefly luciferase inhibition | purified P. pyralis FLuc, luminescence, 10 min | shares compounds with PMP22 txn prim | 690 tested, under 10 active | Potency, µM (series often up to 57.5 µM), inactives show at the highest dose activity, negative = inhibition, usual class: inhibitors; also: % of control where 0% means no effect
Target sequence (P08659 whole entry, looked up): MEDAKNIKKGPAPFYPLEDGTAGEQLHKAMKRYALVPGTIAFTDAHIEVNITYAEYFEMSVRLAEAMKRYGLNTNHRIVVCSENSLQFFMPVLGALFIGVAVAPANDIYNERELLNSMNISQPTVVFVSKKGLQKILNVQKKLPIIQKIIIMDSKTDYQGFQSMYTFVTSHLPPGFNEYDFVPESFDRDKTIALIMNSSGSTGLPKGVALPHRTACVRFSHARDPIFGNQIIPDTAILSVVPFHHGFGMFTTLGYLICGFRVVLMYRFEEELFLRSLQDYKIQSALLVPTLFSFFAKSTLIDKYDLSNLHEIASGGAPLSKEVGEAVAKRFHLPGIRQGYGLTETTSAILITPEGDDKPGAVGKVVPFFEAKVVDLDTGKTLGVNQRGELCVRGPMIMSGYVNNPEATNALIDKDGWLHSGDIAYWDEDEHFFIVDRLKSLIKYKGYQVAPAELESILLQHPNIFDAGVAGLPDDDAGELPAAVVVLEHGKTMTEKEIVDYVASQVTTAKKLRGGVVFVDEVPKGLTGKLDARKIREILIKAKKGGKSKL
S16 viab conf = S16 Schwann cell cytotoxicity, confirmatory. shares compounds with PMP22 txn prim. S16 Schwann cells viability, CellTiter-Glo ATP luminescence, 24 h. Potency, µM (series often up to 57.5 µM), for inactives: top-dose activity change, negative = viability loss, hits mostly cytotoxic. 690 tested, 7% active. AID 1508641; also: potency is read from the fitted curve at half-maximal effect; % is scaled to controls: 0 for no effect and ±100 for the full control effect
PMP22 txn conf = confirmation of modulators of PMP22 gene transcription in S16 cells. shares compounds with PMP22 txn prim. S16 Schwann cells Pmp22-F2sN, dual luciferase, 24 h. Potency, µM (series often up to 57.5 µM), without a hit: at the top dose activity change, negative = inhibition, usual class: inhibitors. 690 tested, 22% active; active = clear falling dose curves in both reporters; inconclusive = both reporters move, but less clearly or upward; inactive = either reporter flat; the % is the FLuc reporter signal; also: potency is read from the fitted curve at half-maximal effect
* marks the source's active call; other numbers are inactive results; i = inactive; ? = inconclusive; . = not tested or not shown. Most compounds without a hit are left out; they make up all but 3.1% or so of the library. Unless noted, calls follow the shape of the dose curve; as a rule, active = well fitted curve in the direction sought with a large enough effect; inconclusive = small, poorly fitted or top-dose-only effect, or another doubt; inactive = no such curve, though single readings can be large; an effect the other way counts as inactive or inconclusive.

SMILES	S16 F2sN tox	p53null 32C kill	OvCa metastasis	p53null 39C kill	mTORC1 inh	PMP22 txn prim	NLuc saturating	NLuc Km ctr	FLuc counter	S16 viab conf	PMP22 txn conf
CCOC(=O)c1cc(C)n(CC2CCC(C(=O)Nc3ccc(OC)cc3)CC2)c1C (stereo unspecified)	.	15%	-8%	20%	-10%	.	.	.	.	.	.
CCOC(=O)c1sc2ccccc2c1S(=O)(=O)N1CCN(c2ccccc2)CC1	6%	4%	-2%	6%	-10%	-10%	.	.	.	.	.
CCOc1ccc(NC(=O)Cn2c(=O)n(Cc3ccc4c(c3)OCO4)c(=O)c3ccc(C(=O)NC4CCCCC4)cc32)cc1	1%	-3%	i	27%	0%	17µM*	4%	10%	0%	?	13µM*
CCc1cc(C(C)=NOCc2ccc(C3CCCCC3)c(C(F)(F)F)c2)ccc1CN1CC(C(=O)O)C1	.	.	-3%	.	.	.	.	.	.	.	.
Cc1ccc(/C=N/NC(=O)c2ccccc2Oc2ccccc2)o1	.	.	5%	.	.	.	.	.	.	.	.
O=C(Nc1ccc(F)cc1Cl)C1CCN(c2ncnc3c2nc2n3CCCCC2)CC1	-25%	0%	2%	-1%	-3%	17µM*	-19%	8%	-14%	-3%	?
CCN(Cc1ccccc1)C(=O)Cn1c(=O)n(-c2ccccc2)c(=O)c2c1c1cc(C)ccc1n2C	?	-20%	2%	?	3%	18µM*	-6%	1%	4%	18%	?
CCN(CC)CCOC(=O)c1ccc(NC(=O)Cn2ncc3c([nH]c4ccc(C)cc43)c2=O)cc1	?	3%	9%	-27%	6%	10µM*	-5%	-2%	4%	15µM*	13µM*
CC(=O)N[C@H]1[C@@H]([C@H](O)[C@H](O)CO)OC(C(=O)O)=C[C@@H]1N=C(N)N	.	.	-8%	.	.	.	.	.	.	.	.
O=C(CSc1nc2nccnc2c(=O)n1CCc1c[nH]c2ccccc12)Nc1ccc(F)cc1	12%	-2%	21%	-9%	6%	7µM*	?	?	-14%	7%	-40%
CC(C)CCNC(=O)CSc1c2c(nc3ccc(Cl)cc13)CCCC2	?	16%	-3%	64%	?	14µM*	?	-13%	4%	-2%	?
Cc1cnc(-c2cc(N3CCN(C(=O)CCS(C)(=O)=O)CC3)ncc2Cl)c(C)c1	.	.	17%	.	.	.	.	.	.	.	.
CCCN1CCN(CCCNC(=O)Cn2c(-c3cccs3)cc3cc(Cl)ccc32)CC1	?	-1%	?	-3%	0%	11µM*	1%	-3%	2%	?	?
O=C1[C@H](Cc2ccc(O)cc2)N2C(=O)CCN(C(=O)NCc3ccccc3)[C@H]2CN1Cc1cccc2ccccc12	.	.	-29%	.	.	.	.	.	.	.	.
COc1cc(-c2noc(-c3ccc(NCc4ccco4)c([N+](=O)[O-])c3)n2)cc(OC)c1OC	4%	1%	11%	-9%	0%	3.2µM*	?	?	-1%	-12%	?
Nc1nccc(-c2ccc3noc(-c4ccc(Cl)cc4)c3c2)n1	.	.	-13%	.	.	.	.	.	.	.	.
COc1ccc(NS(=O)(=O)c2ccc3c(c2)CC(C)N3C(=O)C2CCC2)cc1OC (stereo unspecified)	-12%	-1%	i	12%	-16%	3µM*	-17%	?	1%	-5%	?
COc1cccc(NC(=O)N(Cc2c[nH]c3ccccc23)C2CCCCCC2)c1	-26%	5%	0%	?	-12%	20µM*	15µM*	?	1%	14%	?
COc1ccccc1-c1cc(C(=O)Nc2cc(Cl)ccc2O)no1	.	-4%	2%	-12%	-29%	.	.	.	.	.	.
Cc1ccc(NC(=O)C2(c3ccc4c(c3)OC(F)(F)O4)CC2)nc1-c1cccc(C(=O)O)c1	.	.	-6%	.	.	.	.	.	.	.	.
CCC(=O)N1CCc2cc(Br)cc(S(=O)(=O)N3CCCC(C(=O)NCc4cccc(OC)c4)C3)c21 (stereo unspecified)	18%	5%	11%	-14%	-3%	14µM*	-17%	5%	7%	-21%	-41%
O=C(CCc1ccc(O)cc1)c1c(O)cc(O)cc1O[C@@H]1O[C@H](CO)[C@H](O)[C@H](O)[C@H]1O	.	.	-15%	.	.	.	.	.	.	.	.
O=C(CSc1nncn2c1cc1occc12)Nc1ccc(F)c(Cl)c1	-3%	1%	4%	-20%	-15%	-26%	.	.	.	.	.
COc1ccccc1N1CCN(CCCNC(=O)c2nnc(Cc3c(F)cccc3Cl)o2)CC1	-3%	5%	2%	1%	-8%	13µM*	-1%	1%	10%	-9%	-23%
O=C1CC(c2ccc(Cl)cc2)c2cc3c(cc2N1)OCCO3 (stereo unspecified)	-7%	27%	i	14%	-3%	?	.	.	.	.	.
CCN1CCC(n2cc(CNc3cc(Cl)c4ncc(C#N)c(Nc5ccc(F)c(Cl)c5)c4c3)nn2)CC1	.	.	-1%	.	.	.	.	.	.	.	.
COCCCNC(=O)C1CCN(C(=O)c2cc3sccc3n2Cc2ccc(Cl)cc2)CC1	?	1%	-16%	-5%	2%	?	.	.	.	.	.
N#Cc1c(C(F)(F)F)cc(-c2cccs2)nc1SCC(=O)Nc1ccc(Cl)cc1	-5%	2%	4%	-19%	?	19µM*	-4%	3%	-5%	9%	?
COCCNC(=O)c1ccc(-n2c(-c3ccccc3)cc3c2CCC(C)C3)cc1 (stereo unspecified)	?	15%	i	42%	4%	10µM*	-16%	?	-4%	-5%	-39%
CCOc1cc(-c2nnc(SCC(=O)NCc3ccccc3)nc2-c2ccc(OC)c(OCC)c2)ccc1OC	7%	14%	1%	4%	-14%	8.9µM*	?	?	0%	5%	?
